Compounds without any hit were thinned out: in the full panel of roughly 79,000, 15% have a hit. Active and inactive are the calls of the source. Rule as the data show it: active = growth inhibition above about 70%; inactive = the rest.
What was measured:
[1] = NCI Yeast Anticancer Drug Screen. Data for the rad50 strain (AID 155);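 also: 0% = growth of vehicle-only cultures of the same strain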; settings: S. cerevisiae rad50 strain growth inhibition; at 50.0 µM; stronger effect = higher value
How it was run: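 Inhibition values express reduced yeast growth in compound-treated cultures relative to vehicle-treated controls.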

[2] = NCI Yeast Anticancer Drug Screen. Data for the mec2-1 strain (AID 157); settings: S. cerevisiae mec2-1 strain, at 50.0 µM, stronger effect = higher value
How it was run: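 Compounds were applied to mec2-1 yeast cells. Their growth was then compared with that of vehicle-treated cultures to give growth inhibition.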

[3] = NCI Yeast Anticancer Drug Screen. Data for the sgs1 mgt1 strain (AID 161);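 also: 0% = growth of cultures given vehicle only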; settings: S. cerevisiae sgs1 mgt1 strain, at 50.0 µM, stronger effect = higher value
How it was run: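 Yeast cells carrying a defined DNA-repair defect were exposed to test compounds. Growth inhibition was measured relative to vehicle-treated controls.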

[4] = NCI Yeast Anticancer Drug Screen. Data for the cln2 rad14 strain (AID 165);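 also: 0% = growth equal to vehicle treated cultures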; settings: S. cerevisiae cln2 rad14 strain, at 50.0 µM, stronger effect = higher value
How it was run: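 Strain: cln2 rad14 yeast, altered in cell cycle control and DNA damage repair. Read-out: growth inhibition vs vehicle.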

[5] = NCI Yeast Anticancer Drug Screen. Data for the bub3 strain (AID 167); settings: S. cerevisiae bub3 mutant strain, at 50.0 µM, stronger effect = higher value
How it was run: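 Steps: expose the mutant yeast strain to compound; grow alongside vehicle-treated cultures; measure growth; express inhibition against the vehicle cultures.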

[6] = NCI Yeast Anticancer Drug Screen. Data for the mlh1 rad18 strain (AID 175); settings: S. cerevisiae mlh1 rad18 strain growth inhibition; at 50.0 µM; stronger effect = higher value
How it was run: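 A repair-deficient yeast strain is exposed to test compound, and growth is scored relative to vehicle-treated controls.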

Measured: growth inhibition

CC(=O)NC1=C(C)C(=O)c2c(nc3n2CCC3OC(=O)c2ccccc2)C1=N (configuration not stated)
inactive: [1] 15% | [2] -8.3% | [3] 22% | [4] 6% | [5] 26.9% | [6] -34%

COc1cc(C2c3cc4c(cc3OC(Nc3ccccc3)C2C)OCO4)cc(OC)c1OC (configuration not stated)
inactive: [1] -12.7% | [2] 5.6% | [3] 2.95% | [4] -10.6% | [5] -6.5% | [6] 20.8%

COc1ccc(/C=C\c2cc(OC)c(OC)c(OC)c2)cc1OC(=O)CC(N)C(=O)O (configuration not stated)
inactive: [1] -19.6% | [2] -10.3% | [3] -8.65% | [4] -6.65% | [5] -1.55% | [6] -5.8%

O=C(Cc1nc2ccc(C(=O)c3ccccc3)cc2[nH]c1=O)C(=O)Nc1ccc(Br)cc1
inactive: [1] -27.6% | [2] -28.9% | [3] -2.65% | [4] -9.4% | [5] -3.3% | [6] -3.7%

CC1CCC(C)C(O)C1 (configuration not stated)
inactive: [1] -21.9% | [2] -22.3% | [3] -19.1% | [4] 23.1% | [5] -27.8% | [6] 3.25%

CN(C)CCNc1ccc(CO)c2sc3ccc(O)cc3c(=O)c12
inactive: [1] 11.4% | [2] -3.65% | [3] 12.1% | [4] -32% | [5] 12.2% | [6] -9.25%

COc1ccc(NS(=O)c2cccc(C)c2)cc1 (configuration not stated)
inactive: [1] -8.05% | [2] -11.1% | [3] -16.1% | [4] -18.3% | [5] -3.1% | [6] 9.4%

O=C1/C(=C/c2ccccc2)CN(C(=O)OCC(Cl)(Cl)Cl)C/C1=C\c1ccccc1
inactive: [1] 2.6% | [2] 7.3% | [3] -31.4% | [4] 4.9% | [5] -11% | [6] -57.7%

CC(=O)c1c(C)[nH]c(C(=O)O)c1C
inactive: [1] 24.7% | [2] 4.3% | [3] 8.75% | [4] -14.4% | [5] 5.35% | [6] 16.6%

O=S1(=O)OCCC1C(O)(c1ccccc1)c1ccccc1 (configuration not stated)
inactive: [1] 1.7% | [2] -3.65% | [3] 6.8% | [4] -49.3% | [5] 11.2% | [6] 16.9%

C[N+](C)(C)CC(=O)c1ccc[nH]1
inactive: [1] 2.1% | [2] -11.2% | [3] 14.9% | [4] -0.8% | [5] 1.4% | [6] 13.1%

CCOC(=O)CNCc1cccc(C)c1
inactive: [1] -1.45% | [2] -10.2% | [3] -19.1% | [4] -82.8% | [5] 0.6% | [6] 1.95%

C1=C(c2ccccc2)CC(c2ccc(-c3ccccc3)cc2)=C1
inactive: [1] 6.9% | [2] 1.15% | [3] 1.55% | [4] -27.6% | [5] -10.2% | [6] 16.4%

CCCCCCC#CC(=O)O
inactive: [1] 7.8% | [2] -3.6% | [3] 0.5% | [4] 16.1% | [5] -4.3% | [6] 30.4%

CC1CCCCN1Cc1ccccc1COC(=O)c1cccc(Br)c1 (configuration not stated)
inactive: [1] 32.5% | [2] -1.65% | [3] 43.3% | [4] -16.9% | [5] 16.1% | [6] 2.4%

c1ccc(/N=C2\c3ccccc3CN2c2ccccn2)nc1
inactive: [1] -21.9% | [2] 3.75% | [3] -7.6% | [4] -3.75% | [5] 9% | [6] -1.35%

CCCCCCCCCCCCCCCCCCN(C)CC(COC)OP(=O)([O-])OCC[N+](C)(C)C (configuration not stated)
inactive: [1] 22.6% | [2] 14.3% | [3] 15.1% | [4] -3.45% | [5] 0.25% | [6] 24.9%

NC1=NN(c2ccccc2)C(=O)C1C(=O)CCC(=O)Nc1cccc(Cl)c1 (configuration not stated)
inactive: [1] 9.9% | [2] -1.8% | [3] -11.4% | [4] 18.2% | [5] 5.35% | [6] 2.1%

O=C(Nc1cccc(C(=O)NCCCO)c1)/C(=C/c1ccccc1)NC(=O)c1ccccc1
inactive: [1] 0% | [2] -1.85% | [3] 1.45% | [4] 9.35% | [5] -2.4% | [6] 4.35%

Cc1cccc(-c2c3ccccc3cc3ccccc23)c1
inactive: [1] 6.35% | [2] 14.2% | [3] 7.55% | [4] -3.1% | [5] 2.35% | [6] 11.6%

O=C1C(=Cc2ccccc2)C(=O)c2ccccc21
inactive: [1] 2.55% | [2] 25.6% | [3] 8.65% | [4] -17.6% | [5] 24.7% | [6] 9.3%

O=[N+]([O-])c1cc([N+](=O)[O-])c(C(Cl)C(Cl)c2ccccc2)cc1C(Cl)C(Cl)c1ccccc1 (configuration not stated)
inactive: [1] 2.4% | [2] 2.55% | [3] -18.9% | [4] 7.65% | [5] 0.6% | [6] -20.4%

O=c1c2cccnc2ncn1CCCN1CCCCC1
inactive: [1] -23.8% | [2] 1.85% | [3] 9.25% | [4] -7.5% | [5] 5.65% | [6] -6.25%

O/N=C1/C(=C/c2ccccc2)CCCC1C(NO)c1ccccc1 (configuration not stated)
inactive: [1] 27.9% | [2] 10.2% | [3] 27.2% | [4] 28.1% | [5] 17.1% | [6] 57.6%

CN(CC(=O)NC(=O)c1ccccc1)Cc1ccccc1
inactive: [1] -1.7% | [2] -9.25% | [3] 3.95% | [4] -37% | [5] 3.55% | [6] -7.8%

O=C(Nc1cc(Br)c2cccc3c2c1CC3)c1ccccc1
inactive: [1] 6.35% | [2] 10.9% | [3] 1.45% | [4] -5.25% | [5] 14.3% | [6] -0.95%

C/C(=N\NS(=O)(=O)c1ccc(C)cc1)c1c(C)noc1C
inactive: [1] -13.4% | [2] 7.55% | [3] 13.3% | [4] 3.85% | [5] 6.3% | [6] 13.3%

CCOC(=O)C1=C(C)N(Cc2ccccc2)C(C)=C(C(=O)OCC)C1c1ccccc1O
inactive: [1] 20.5% | [2] 28.2% | [3] 20.1% | [4] 17.6% | [5] 30.8% | [6] 18.6%

CCOC(=O)Cc1nc2ncncc2[nH]c1=O
inactive: [1] 3.25% | [2] 12.2% | [3] -1.8% | [4] 15.3% | [5] 2.35% | [6] -7.85%

CCCCc1[nH]nc(-c2n[nH]c(CCCC)c2C)c1C
inactive: [1] 25.4% | [2] 14.1% | [3] 28.5% | [4] 7.95% | [5] 18.6% | [6] 27.9%

O=C(NC1CCCCC1)/C(=C\c1ccc(/C=C(/NC(=O)c2ccccc2)C(=O)NC2CCCCC2)cc1)NC(=O)c1ccccc1
inactive: [1] -9.95% | [2] -26.9% | [3] 9.5% | [4] -34.5% | [5] -22.6% | [6] -20.8%

Nc1nc(SCc2ccccc2)c2ncn(C3CC(O)C(CO)O3)c2n1 (configuration not stated)
inactive: [1] 0.05% | [2] -1.2% | [3] 3.1% | [4] -99.5% | [5] -1.45% | [6] -6.15%

OCC(O)C(O)C(O)C(c1ccc(Cl)cc1)c1ccc(Cl)cc1 (configuration not stated)
inactive: [1] -16.4% | [2] 0.65% | [3] -23% | [4] 5.35% | [5] 2.25% | [6] 35%

CC1CCC(C(=O)O)CC1 (configuration not stated)
inactive: [1] -16.9% | [2] -9% | [3] -2% | [4] 21.8% | [5] -0.85% | [6] -14.2%

CC(=N\N=C\c1ccccn1)/C(C)=N/N=C(C)/C(C)=N/N=C/c1ccccn1
inactive: [1] 29.1% | [2] 17.9% | [3] 7.9% | [4] 11.4% | [5] 1.95% | [6] -23.1%

CCOC(=O)NN(C(=O)OCC)c1c(NN)n(C)c(=O)n(C)c1=O
inactive: [1] 2.7% | [2] -19.7% | [3] 9.2% | [4] -10.4% | [5] 12.4% | [6] -11.5%

CC[CH2][Sn]([CH2]CC)([O]C(=O)Cc1ccc(F)cc1)[O][Sn]([CH2]CC)([CH2]CC)[O]C(=O)Cc1ccc(F)cc1
active: [1] 90.2% | [2] 89.4% | [3] 87.8% | [4] 82.8% | [5] 89.1% | [6] 83.6%

CCOC(=O)c1cccc2ncccc12
inactive: [1] -1.6% | [2] 9.35% | [3] -2.8% | [4] -28.2% | [5] -9.05% | [6] 10.8%

O=C1N2CCCSC2=NC1(c1ccccc1)c1ccccc1
inactive: [1] -7.15% | [2] 0.7% | [3] 1.75% | [4] 11.2% | [5] 13.2% | [6] -0.05%

CC(C)N(C(=O)C12C3C4C1C1C2C3C41C(=O)C(C)(C)C)C(C)C (configuration not stated)
inactive: [1] 43% | [2] 28.9% | [3] 52% | [4] 61% | [5] 41% | [6] 50.8%

c1ccc(-c2nnnn2-c2ccccc2)cc1
inactive: [1] -0.5% | [2] -2.8% | [3] 7.9% | [4] -7.5% | [5] 5.4% | [6] 17.7%

O=c1oc2c(ccc3ccccc32)c(O)c1-c1cccc2ccccc12
active: [1] 99.2% | [2] 99.5% | [3] 99.5% | [4] 99% | [5] 97.7% | [6] 99.3%

Source: PubChem BioAssay (NCI)
